Bioassay records deposited in PubChem by several laboratories.
S1P3 antag: antagonists of human S1P3 receptor | Q99500 | CHO S1P3 NFAT-BLA reporter, FRET fluorescence, antagonist mode | inhibition, % at 4.98 µM | 170,000 tested, 0.27% active | AID 485;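 active = inhibition above the plate cutoff, the mean inhibition of test wells on that plate plus 3 SD, cut at about 28% in these data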;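 also: cells challenged with S1P at its EC80 of 0.8 µM; blue over green emission ratio from cleaved BLA substrate after 4 h stimulation; 0% = S1P-stimulated wells and 100% = unstimulated DMSO-only wells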
EP2 antag: blocks the human prostaglandin E2 receptor EP2; C6 glioma cells expressing human EP2, cAMP TR-FRET; cells stimulated with saturating PGE2; P43116; 260,000 tested, 0.52% active; inhibition, % at 25 µM;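 active = percent inhibition above 40 after rounding to a whole number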;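 also: rat C6 glioma host cells with rolipram phosphodiesterase inhibitor present; the protocol text gives 20 µM as final concentration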
Target sequence (P43116 whole entry, looked up): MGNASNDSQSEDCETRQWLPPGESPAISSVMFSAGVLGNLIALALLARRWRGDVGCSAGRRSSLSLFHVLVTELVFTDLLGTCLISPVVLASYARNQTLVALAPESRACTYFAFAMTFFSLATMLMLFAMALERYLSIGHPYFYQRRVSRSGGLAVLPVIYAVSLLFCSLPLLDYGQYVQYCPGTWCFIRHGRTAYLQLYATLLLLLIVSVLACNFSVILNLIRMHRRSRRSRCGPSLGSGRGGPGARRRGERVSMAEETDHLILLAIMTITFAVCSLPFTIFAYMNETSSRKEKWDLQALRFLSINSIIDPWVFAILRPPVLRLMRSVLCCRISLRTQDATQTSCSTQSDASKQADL
INS promoter inh: TRM-6 insulin promoter activity inhibition; TRM-6 cells (human fetal islet line), insulin promoter-eGFP reporter, imaging; reporter expression induced with tamoxifen; inhibition, % at 2 µM; 130,000 tested, 0.9% active; AID 1273;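 active = inhibition above the mean plus 3 SD, with well images judged a real hit on visual review, cut at about 60% in these data, passing the limit was not always enough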
S1P4 agonist: human S1P4 receptor agonism; O95977; S1P4-expressing cell line, agonist reporter assay; activation, % at 4.98 µM; 220,000 tested, 0.35% active; in the data active = activation above about 11%;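 also: 0% = DMSO vehicle and 100% = reference agonist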
EP2 mod: modulates human prostaglandin E2 receptor EP2 signaling; P43116; EP2-expressing cells, cAMP HTRF FRET, PGE2 co-stimulation; induction, % at 25 µM; 260,000 tested, 0.83% active;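 active = compounds whose cAMP rise, as percent of the full-agonist control response, exceeds 60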;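 also: rat C6 glioma line stably carrying human EP2 under a CMV promoter; the protocol text gives 20 µM as final concentration; 100% = response of wells given 1 µM PGE2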
S1P4 antag: blocks the human S1P4 receptor; O95977; AID 1510; S1P4-expressing cells, antagonist mode, reporter read-out; inhibition, % at 4.98 µM; 220,000 tested, 0.26% active; in the data active = inhibition above about 29%;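 also: 0% = wells stimulated with agonist and 100% = vehicle wells without agonist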
S1P4 ag conf: confirmation of human S1P4 receptor agonists. activation, % at 4.98 µM. S1P4 agonist cell-based reporter assay. AID 1523. shares compounds with S1P4 agonist. 740 tested, 7% active; in the data active = activation above about 12%;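 also: 0% = vehicle and 100% = full reference agonist response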
S1P1 ag: human S1P1 agonism as S1P4 agonist counter-screen | shares compounds with S1P4 agonist | S1P1 agonist cell-based assay, activation | activation, % at 4.98 µM | 740 tested, 4% active; in the data active = activation above about 21%;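 also: 0% = vehicle wells and 100% = reference agonist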
Target sequence (P21453 whole entry, looked up): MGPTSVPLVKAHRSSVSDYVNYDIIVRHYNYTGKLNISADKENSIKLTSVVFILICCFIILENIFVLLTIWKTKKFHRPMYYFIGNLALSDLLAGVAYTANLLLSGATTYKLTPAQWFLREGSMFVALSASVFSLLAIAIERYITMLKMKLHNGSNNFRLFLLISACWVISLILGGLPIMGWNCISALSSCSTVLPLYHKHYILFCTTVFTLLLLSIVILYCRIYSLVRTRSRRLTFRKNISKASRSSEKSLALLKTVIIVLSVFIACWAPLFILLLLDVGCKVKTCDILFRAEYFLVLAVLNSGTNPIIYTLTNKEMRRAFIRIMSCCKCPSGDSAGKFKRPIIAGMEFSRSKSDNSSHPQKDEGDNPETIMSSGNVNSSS
S1P4 antag conf: confirmation of human S1P4 receptor antagonists. inhibition, % at 4.98 µM. S1P4-expressing cell line, antagonist mode, reporter read-out. shares compounds with S1P4 antag. 520 tested, 71% active. AID 1524; in the data active = inhibition above about 30%
S1P1 antag: counter-screen for S1P4 antagonists: antagonists of human S1P1; inhibition, % at 4.98 µM; 520 tested, 37% active; shares compounds with S1P4 antag; cell-based S1P1 antagonist counterscreen, inhibition; in the data active = inhibition above about 40%;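 also: receptor stimulated with S1P near its EC80; 0% = agonist stimulated wells and 100% = vehicle only wells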
Active calls of the source: *; · = no result shown. Rows were chosen to be rich in hits. Some 2.4% of all compounds tested hit in one or more screens of this group.

SMILES	S1P3 antag	EP2 antag	INS promoter inh	S1P4 agonist	EP2 mod	S1P4 antag	S1P4 antag conf	S1P1 antag	others
O=C(CCn1cnc2ccccc21)N/N=C/C=C/c1ccccc1	2.3	6.2	·	0.3	-18.0	29.7*	-7.3	0.3
N=c1c(C(=O)NCc2ccc(F)cc2)cc2c(=O)n3ccccc3nc2n1CC1CCCO1 (stereo unspecified)	-22.0	9.7	·	12.9*	8.8	-31.1	·	·	S1P4 ag conf=14.4*;S1P1 ag=8.2
CCC(Sc1nncn1C)C(=O)Nc1nnc(-c2ccccc2Cl)s1 (stereo unspecified)	-19.8	10.8	·	-0.9	1.6	33.0*	27.9	4.7
CC(C)N(Cc1nc(-c2ccccc2)no1)S(=O)(=O)c1ccccc1	-7.7	9.5	·	1.4	14.9	-10.6	·	·
CCCc1nc2ccccc2c(C(=O)OCC(=O)NCc2ccc3c(c2)OCO3)c1CC	-0.5	-0.2	12.9	-0.2	17.5	-28.6	·	·
CCOC(=O)CSc1nc(C2CC2)nc2sc3c(c12)CCCC3	·	6.4	·	·	58.0	·	·	·
COc1ccc(-n2nnnc2SCC(=O)Nc2c(C)cccc2C)cc1	·	5.9	·	·	-50.6	·	·	·
CCC(C)NCCC(=O)Nc1ccc(Cl)c(S(=O)(=O)Nc2ccc(Cl)cc2)c1 (stereo unspecified)	-14.1	5.0	·	19.1*	-47.9	-1.6	·	·	S1P4 ag conf=-3.2;S1P1 ag=-7.3
CC(=O)Nc1sc(NC(=O)c2ccco2)nc1-c1cccs1	·	8.3	·	·	-17.5	·	·	·
Cn1c(SCCN2CCOCC2)nnc1-c1ccc(O)cc1	·	13.0	·	·	9.9	·	·	·
OC(c1cc(-c2ccc(Cl)cc2)nc2ccccc12)C1CCCCN1 (stereo unspecified)	5.3	23.9	·	-2.2	-45.9	53.1*	95.0*	83.5*
CCC(C)N(C(=O)C(F)(F)F)C(C(=O)NC1CCCCC1)c1ccncc1 (stereo unspecified)	·	6.5	-52.4	-1.1	-15.0	-3.4	·	·
COc1ccc([C@@H]2C[C@H](C(=O)N3CCC(C)CC3)N(C)S(=O)(=O)N2)cc1OC	·	·	·	·	-1.9	·	·	·
CC(C)(C)NC(=O)CSc1nc2ccccc2n1Cc1c(F)cccc1Cl	·	3.9	·	·	46.7	·	·	·
CN(C)c1ccc(NC(=O)c2ccc([N+](=O)[O-])o2)cc1	·	24.8	·	·	-103.8	·	·	·
COc1ccc(N2CC(C(=O)OCC(=O)Nc3c(C)cc(C)cc3C)CC2=O)cc1 (stereo unspecified)	·	10.2	·	·	-2.4	·	·	·
Cc1cc(C)nc(/N=C(\N)Nc2cccc([N+](=O)[O-])c2)n1	-5.2	6.0	20.6	11.6*	-6.1	-11.0	·	·	S1P4 ag conf=-1.4;S1P1 ag=-1.5
COc1ccc(CC(=O)NNC(=O)CSc2nnc(C)n2-c2ccccc2)cc1	0.2	5.3	23.3	0.5	-3.7	2.5	·	·
Cc1nccn1-c1ccc(C(F)(F)F)cc1NC=O	-20.5	10.4	-15.4	1.2	37.4	-27.6	·	·
Cc1cc(NC(=O)/C=C/c2ccccc2)c(C(C)C)cc1O	8.2	9.4	·	0.9	-40.9	93.7*	108.9*	13.3
Cc1cc(C)c(C(=O)Nc2ccc(Br)c(C(F)(F)F)c2)c(C)c1	-1.2	9.2	35.1	0.6	-70.2	29.5*	53.1*	1.5
O=C(/C=C/c1ccco1)Nc1ccccc1N1CCOCC1	-12.8	8.3	-21.4	20.2*	-5.8	-23.1	·	·	S1P4 ag conf=-1.3;S1P1 ag=-3.8
O=S1(=O)Nc2c(ccc3cccnc23)-c2ccccc21	14.0	8.9	·	0.0	-11.0	49.6*	95.0*	88.8*
Cc1cc2cc3c(cc2n2c(SCC(=O)N4CCCCCC4)nnc12)OCO3	·	5.8	·	·	-10.7	·	·	·
COc1ccccc1-c1nc(C#N)c(N2CCN(c3cccc(Cl)c3)CC2)o1	-6.2	2.8	42.9	-1.1	8.3	2.3	·	·
SMILES	S1P3 antag	EP2 antag	INS promoter inh	S1P4 agonist	EP2 mod	S1P4 antag	S1P4 antag conf	S1P1 antag	others
COC(=O)c1ccccc1NC(=O)C1CC(=O)N(c2ccc(C)c(C)c2)C1 (stereo unspecified)	·	8.5	36.7	0.8	3.9	8.8	·	·
CC1=NNC(=O)/C1=C\c1cn(-c2ccccc2)nc1-c1ccccc1	-2.8	8.2	·	1.7	-38.6	35.6*	116.4*	55.3*
CC1CC(NC(=O)CCn2c(=O)oc3ccccc32)CC(C)(C)C1 (stereo unspecified)	-29.1	11.1	·	12.1*	-4.7	0.7	·	·	S1P4 ag conf=-1.2;S1P1 ag=-1.9
CCCn1c(SCC(=O)Nc2ccc3c(c2)CCC3)n[nH]c1=O	-3.1	5.1	15.4	16.4*	4.4	1.9	·	·	S1P4 ag conf=-1.4;S1P1 ag=-7.7
Cc1nc(SCC(=O)Nc2ccc(N(C)C)cc2)n[nH]1	·	14.9	·	·	-29.7	·	·	·
O=C(C1CCN(c2nnc(-n3cccc3)s2)CC1)N1CCN(c2cccc(C(F)(F)F)c2)CC1	-7.6	20.2	28.6	-0.5	33.3	-7.0	·	·
COCCCNC(=O)c1ccc2c(=O)n(Cc3ccc(OC)cc3)c(=O)[nH]c2c1	-24.4	6.4	·	-1.1	-44.5	0.3	·	·
Cc1cc2oc(C(=O)Nc3c(C)n(C)n(-c4ccccc4)c3=O)c(C)c2cc1C	-4.3	12.0	-19.6	-0.3	-8.5	30.2*	61.1*	47.7*
CC1Cn2c(nnc2-c2cccc(Cl)c2)S1 (stereo unspecified)	11.1	6.0	·	0.4	-10.1	2.6	·	·
CCOC(=O)C1=C(N)OC2=C(C(=O)CC(C)(C)C2)C1c1ccco1 (stereo unspecified)	-20.1	7.1	-72.4	-2.2	31.4	-3.9	·	·
COCC(=O)N(C)c1nnc(-c2cccc(OC)c2)s1	·	7.6	·	·	4.1	·	·	·
O=C1/C(=C/c2ccc(N3CCOCC3)o2)SC(=Nc2ccccc2)N1CCc1c[nH]c2ccccc12	·	11.9	·	-0.2	25.3	45.8*	64.0*	45.7*
CCOC(=O)Cc1csc(NC(=O)CSc2nc(N)c3c(C)c(C)sc3n2)n1	·	15.6	100.0*	24.1*	-19.5	-8.7	·	·	S1P4 ag conf=-1.4;S1P1 ag=-2.9
Cc1ccc2c(C)c(C(=O)Nc3c(C)n(C)n(-c4ccccc4)c3=O)oc2c1C	-6.2	3.9	1.6	-0.7	-23.1	29.1*	61.4*	30.3
COCCCNC(=O)c1ccc(Cn2c(=O)[nH]c3ccccc3c2=O)cc1	-10.9	9.1	5.0	11.5*	15.0	-2.7	·	·	S1P4 ag conf=-0.7;S1P1 ag=-4.0
Cc1[nH]c2ccccc2c1-c1csc(N)n1	·	8.1	·	·	-105.9	·	·	·
CCCN(CCC)CC(O)Cn1cc(/C=C/C(=O)c2cccs2)c2ccccc21 (stereo unspecified)	8.3	6.5	-33.3	2.0	-27.3	34.3*	58.6*	74.5*
